Only some compounds are listed: those with a hit (about 1.8% of all), similar ones and a draw of the others.
MRP resist rev: reversal of MRP1-mediated doxorubicin resistance, primary screen, H69AR cells, doxorubicin co-treatment; H69AR cells + 2 uM doxorubicin, CellTiter-Glo, 72 h; 85,000 compounds, 0.04% hits; AID 602, 2007; differential viability (reversal), % at 10 µM;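 active = viability drop by adding the cancer drug above about 55%, with treated viability meeting a 40% cutoff, limit read from the data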;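 note: viability without doxorubicin minus viability with 2 µM doxorubicin for each compound; larger differential means the compound sensitizes cells more to doxorubicin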
GALR2 agonist: GALR2 receptor agonists, primary screen, cell-based; Galanin receptor type 2 (Homo sapiens), O43603; GALR2-expressing cells, agonist activation read-out; activation, % (concentration not given with the values); 140,000 compounds, 0.48% hits; in the data active = activation above about 5%, passing the limit was not always enough;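 note: 0% = vehicle buffer wells and 100% = reference agonist at full effect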
S1P2 blocker: human S1P2 receptor antagonists, primary screen, cell-based. cell-based S1P2 antagonist assay, inhibition at 5 uM. inhibition, % at 5 µM. 97,000 compounds, 0.21% hits. AID 736, 2007; in the data active = inhibition above about 45%;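 note: CRE beta-lactamase reporter cells expressing human S1P2 stimulated with S1P; 0% = agonist at EC80 alone and 100% = agonist plus reference antagonist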
Target sequence (O95136 whole entry, looked up): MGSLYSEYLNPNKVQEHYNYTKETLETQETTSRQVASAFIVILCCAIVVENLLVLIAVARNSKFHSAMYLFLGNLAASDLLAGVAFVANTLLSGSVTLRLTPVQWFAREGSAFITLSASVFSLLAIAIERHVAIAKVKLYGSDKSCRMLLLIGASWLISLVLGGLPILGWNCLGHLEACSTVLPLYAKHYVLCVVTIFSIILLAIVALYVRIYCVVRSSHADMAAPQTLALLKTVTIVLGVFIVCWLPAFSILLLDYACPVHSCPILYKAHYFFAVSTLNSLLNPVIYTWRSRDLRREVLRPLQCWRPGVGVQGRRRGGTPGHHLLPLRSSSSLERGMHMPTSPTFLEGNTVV
MRP-1 activ: H69AR viability gain despite doxorubicin, primary screen, MRP-1 activator project, H69AR cells, CellTiter-Glo | viability rescue | viability increase, % at 10 µM | 140,000 compounds, 0.61% hits;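 active = viability gain under doxorubicin at or above a set limit, the compound median plus 3 SD, cut at about 4.7% in these data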;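 note: MRP-1 overexpressing cells given doxorubicin 25 µM after compound pretreatment; 18-22 h compound pretreatment then 72 h with doxorubicin before readout; 0% = doxorubicin-only wells and 100% = vehicle-treated cells without doxorubicin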
S1P2 ag: S1P2 receptor agonists, primary screen, cell-based. Sphingosine 1-phosphate receptor 2 (Homo sapiens), O95136. 97,000 compounds, 0.46% hits. S1P2-expressing cell line, agonist reporter read-out. activation, % at 4.5 µM; in the data active = activation above about 16%;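 note: 0% = vehicle low control and 100% = maximal reference agonist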
GALR2 blocker: GALR2 antagonists in receptor-expressing cells, primary screen. Galanin receptor type 2 (Homo sapiens), O43603. inhibition, % at 4 µM. antagonist mode. 140,000 compounds, 0.39% hits;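 note: cells stimulated with galanin 1-16 at roughly its EC80; 0% = agonist challenge control and 100% = basal control without agonist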
GALR2 ant conf: GALR2 antagonists, retest of hits, confirmation, cell-based | AID 866, 2007 | inhibition, % at 4 µM | 480 compounds, 60% hits | GALR2-expressing cells, antagonist mode, inhibition | shares compounds with GALR2 blocker;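 note: cells stimulated with galanin at about its EC80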
BLA inh counter: inhibitors of NFAT-driven beta-lactamase reporter, confirmation, counter-screen for GALR2 antagonist project, CHO NFAT-bla cells, FRET readout. 480 compounds, 36% hits. shares compounds with GALR2 blocker. thapsigargin-stimulated. inhibition, % at 4.2 µM. AID 867, 2007;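 active = inhibition above the mean inhibition across tested compounds plus 3 SD, cut at about 27% in these data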;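 note: 0% = 500 nM thapsigargin stimulated wells and 100% = unstimulated BSA only wells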
An asterisk follows results filed as active; . = not tested or not shown. Cut-off read from the data, not from the text of the source, unless noted: active = inhibition above about 27%; inactive = the rest.

SMILES | MRP resist rev | GALR2 agonist | S1P2 blocker | MRP-1 activ | S1P2 ag | GALR2 blocker | GALR2 ant conf | BLA inh counter
CCN(CC)c1ccc(/C=N/c2sc3c(c2C#N)C2CCN3CC2)c(O)c1 | . | -2.7 | . | -4.2 | . | 20.3 | . | .
CC1(C)C[C@H]2C=C(C=O)[C@]3(C=O)C[C@]3(C)[C@H]2C1 | . | -2.2 | . | -3.3 | . | 55.5* | 91.9* | 99.1*
N#CCCn1cc(C(=O)Nc2ccccc2Br)c(-c2ccc([N+](=O)[O-])cc2)n1 | . | -1.8 | . | 0.6 | . | 2.2 | . | .
O=C(c1ccccc1)C(CN1CCCC1)c1ccccc1 (stereo not drawn) | . | 0.8 | . | -4.9 | . | 29.9* | 28.9* | 25.3
CC(C)(C)N1Cc2ccccc2C1=N | . | -1.9 | 4.5 | -2.0 | -4.7 | -5.1 | . | .
CC1CCC/C=C/C2CC(O)CC2C(O)/C=C/C(=O)O1 (stereo not drawn) | -1.9 | -0.6 | 4.2 | -3.5 | -0.9 | 45.6* | 62.1* | 18.4
O=C1/C(=C/c2cc3c(cc2Cl)OCO3)N2CCC1CC2 | . | 0.2 | . | -2.9 | . | -1.8 | . | .
Cc1nc2c(=O)n(C)c(=O)nc-2n(C)n1 | 0.3 | 4.6 | 95.9* | -7.7 | 10.4 | 100.1* | 100.2* | 100.4*
COC(=O)C1CN(C#N)N(c2ccc(Cl)cc2)C12c1ccccc1-c1ccccc12 (stereo not drawn) | 0.4 | -3.1 | 78.5* | -7.6 | -15.4 | 77.7* | 87.2* | 92.4*
Cc1ccc(-c2nc(N(C)C3CCN(C)CC3)c3ccccc3n2)cc1 | -0.7 | -3.8 | 3.3 | -2.8 | -3.3 | 13.7 | . | .
Cc1cccc(NP(C)(=O)c2nc3c(s2)CCCC3)c1 (stereo not drawn) | . | -1.5 | . | -1.0 | . | 4.8 | . | .

Screening results (PubChem)
